CYP2C9 inhib: human CYP2C9 inhibition; P11712; CYP2C9 Supersomes, luciferin-H conversion, luminescence; inhibition, % at 5 µM; actives 20% (n = 96,000); AID 777;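 active = blocking of liver enzyme CYP2C9 beyond about 50% at 5 µM, limit read from the data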
CYP2C9 activ: activators of human CYP2C9; P11712; recombinant CYP2C9, luciferin-H conversion, luminescence; hits give high values; factor 1 = untreated enzyme, 0 = blocked; activation factor at 5 µM; actives 1.4% (n = 96,000); AID 1024;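 active = activation factor of 2 or more for CYP2C9 at a 5 µM dose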;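 also: 0 = sulfaphenazole-blocked wells and 1 = vehicle-only wells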
CYP2C19 activ: increases human CYP2C19 enzyme activity; P33261; recombinant CYP2C19, luciferin-H EGE luminescence; hits give high values; 0 = fully inhibited enzyme, 1 = untreated enzyme; activation factor at 5 µM; 96,000 tested, under 10 active;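 active = activation factor of at least 2 at 5 µM in the primary screen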;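 also: 0 = wells with 2.5 mM tranylcypromine and 1 = vehicle-only wells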
CYP2C19 inh: human CYP2C19 inhibition; CYP2C19 Supersomes, luciferin-H EGE luminescence, 30 min; inhibition, % at 5 µM; actives 21% (n = 96,000); AID 778;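 active = CYP2C19 inhibition above a set limit at 5 µM in the primary screen, cut at about 50% in these data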;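 also: plate controls were negative control wells for no effect and 2.5 mM tranylcypromine positive control for full effect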
PLK1 PBD inh: Plk1 (human) PBD binding inhibition; P53350; Plk1 PBD phosphopeptide binding, fluorescence polarization; inhibition, %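 (tested at about 20 µM)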; actives 0.13% (n = 97,000); AID 693; in the data active = inhibition above about 34%, passing the limit was not always enough
Target sequence (P53350 whole entry, looked up): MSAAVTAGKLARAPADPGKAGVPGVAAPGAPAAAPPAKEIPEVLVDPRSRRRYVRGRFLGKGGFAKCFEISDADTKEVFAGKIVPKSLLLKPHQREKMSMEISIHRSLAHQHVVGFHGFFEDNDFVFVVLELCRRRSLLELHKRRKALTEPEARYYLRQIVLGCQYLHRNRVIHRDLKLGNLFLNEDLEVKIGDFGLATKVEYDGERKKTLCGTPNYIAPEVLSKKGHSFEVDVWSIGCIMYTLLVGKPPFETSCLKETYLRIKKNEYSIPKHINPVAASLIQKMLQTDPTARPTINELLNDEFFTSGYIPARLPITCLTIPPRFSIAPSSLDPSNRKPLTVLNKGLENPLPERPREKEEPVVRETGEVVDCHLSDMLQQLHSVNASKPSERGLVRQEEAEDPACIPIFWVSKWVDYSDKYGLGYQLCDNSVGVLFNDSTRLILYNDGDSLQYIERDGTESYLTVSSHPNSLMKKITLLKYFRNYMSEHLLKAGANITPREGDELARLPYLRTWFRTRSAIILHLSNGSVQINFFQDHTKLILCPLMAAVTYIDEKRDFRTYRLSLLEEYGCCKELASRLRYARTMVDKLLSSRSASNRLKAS
PLK1 inh: inhibitors of human PLK1 kinase; AID 619; recombinant PLK1 kinase, TR-FRET peptide phosphorylation; actives 0.53% (n = 97,000); inhibition, % at 10 µM; P53350;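 active = inhibition of 50% or more in the single-concentration screen; inactive = inhibition below 50%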;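 also: 0% = DMSO max control and 100% = H-89 dihydrochloride min control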
The depositor's hits bear a star; / = not tested or not shown. Shown are actives, neighbours in structure and some others; about 28% of the full set was active somewhere.

SMILES | CYP2C9 inhib | CYP2C9 activ | CYP2C19 activ | CYP2C19 inh | PLK1 PBD inh | PLK1 inh
CC1CCCN(CCCNC(=O)CCn2nc(-c3ccccc3)ccc2=O)C1 (configuration not stated) | 87.0* | 0.1 | 1 | -4.3 | -5.7 | 6.0
CC(=O)Nc1ccc(S(=O)(=O)NCC(=O)OCC(=O)N2CCc3ccccc32)cc1 | 71.3* | 0.3 | 0.9 | 11.6 | -15.5 | -1.0
COC(=O)c1sc2ccccc2c1-n1cccc1C(=O)C(=O)Nc1ccc(Cl)cc1 | 99.1* | 0 | 0.8 | 23.4 | -11.8 | -13.9
CC(=C/c1ccccc1)/C=N/n1cnnc1 | 14.5 | 0.9 | 0.1 | 94.0* | 5.7 | 1.0
COc1ccc(N(CC(=O)Nc2nccs2)S(=O)(=O)c2c(C)nn(C)c2C)cc1 | 64.2* | 0.4 | 0.4 | 58.3* | 6.5 | -3.4
Cn1nnnc1SCSc1nnnn1C | 23.1 | 0.8 | 1 | -4.8 | -1.6 | 2.0
Cc1ccc(S(=O)(=O)N2CCC(C(=O)Nc3ccc4c(c3)OCO4)CC2)cc1 | -10.5 | 1.1 | 0.9 | 9.0 | -7.9 | -9.8
COc1ccc(C(=O)NCc2cn3ccsc3n2)cc1OC | -13.8 | 1.1 | 1.1 | -13.2 | -20.6 | 4.5
O=C(Nc1sccc1C(=O)NCc1ccco1)c1cccnc1 | 90.0* | 0.1 | 0.8 | 24.0 | -32.4 | -5.5
CCCOC(=O)c1ccc(OCC(O)CN2C(=O)NC(C)(C)C2=O)cc1 (configuration not stated) | 0.6 | 1 | 0.9 | 13.3 | -7.0 | -2.3
NNC(=O)c1nnn(-c2nonc2N)c1-c1cccs1 | 6.4 | 0.9 | 0.7 | 30.1 | 8.0 | -2.9
CCC(C)NCCOCCOc1ccccc1-c1ccccc1 (configuration not stated) | -8.7 | 1.1 | 0.6 | 35.1 | -33.5 | -7.5
O=C(NC1CCCC1)C1CCC(=O)N1CCc1ccccc1 (configuration not stated) | 53.9* | 0.5 | 0.6 | 36.7 | -1.2 | 3.2
O=C(Cc1cccs1)N(c1ccc(Cl)cc1)C1C=CS(=O)(=O)C1 (configuration not stated) | 23.5 | 0.8 | 0.7 | 25.7 | -9.3 | -4.8
O=C(NC(=S)NCCN1CCOCC1)c1ccccc1Cl | -8.0 | 1.1 | 0.5 | 54.5* | -6.0 | -7.1
CCn1c(C)nc2cc(C(=O)NNS(=O)(=O)c3c(C)c(C)cc(C)c3C)ccc21 | -2.0 | 1 | 0.5 | 54.8* | -17.0 | -11.1
Cc1cc(C)n(-c2nc3c(c(=O)[nH]c(=O)n3C)n2CC(C)C)n1 | -34.3 | 1.3 | 1 | 3.4 | 9.4 | -2.0
O=C(Cc1cccs1)Nn1c(Cc2cccs2)nc2ccccc2c1=O | 71.8* | 0.3 | 0.5 | 47.4 | / | /
Cc1nn(C)c(C)c1NC(=O)CSc1nc(-c2ccccc2Cl)nc2c1cnn2-c1ccccc1 | 49.5 | 0.5 | 1 | -3.8 | -4.7 | -9.2
CC1CN(C(=O)c2cccs2)CCN1C(=O)c1cccs1 (configuration not stated) | 88.6* | 0.1 | 0 | 96.0* | / | /
Cc1ccc2ccc(C(Nc3ccccn3)c3ccccc3)c(O)c2n1 (configuration not stated) | 94.1* | 0.1 | 0.3 | 75.0* | -2.4 | -8.3
Cc1c(NC(=O)OC(C)C)sc(=S)n1C | / | / | / | / | 10.6 | -14.6
O=C(Cc1cccs1)Nc1ccccc1NC(=O)Cc1cccs1 | 27.8 | 0.7 | 0.5 | 50.6* | / | /
Cc1ccc(NC(=O)c2cc(NC(=O)c3ccco3)ccc2N2CCCCC2)cc1 | 20.0 | 0.8 | 0.9 | 7.7 | 19.2 | -0.3
COC(=O)c1cc(C#N)c(Oc2ccccc2OC)nc1C | 51.8* | 0.5 | 0.3 | 71.7* | 21.1 | -11.2
SMILES | CYP2C9 inhib | CYP2C9 activ | CYP2C19 activ | CYP2C19 inh | PLK1 PBD inh | PLK1 inh
Cn1c(Cc2ccccc2)nnc1SCC(=O)N1CCCCC1 | / | / | / | / | 17.4 | -10.2
O=C(Nc1cn(-c2ccccc2)nc1-c1cccs1)c1ccco1 | 35.2 | 0.6 | 0.6 | 37.0 | -3.2 | -8.6
CC1=C(C(=O)Nc2ccccc2)C(c2ccc(C)o2)n2c(s/c(=C\c3ccco3)c2=O)=N1 (configuration not stated) | 85.3* | 0.1 | 0.3 | 69.1* | -14.2 | -1.8
CC1(C)Cc2c(sc3c2c(=N)n(Cc2ccco2)c(=O)n3CC(=O)Nc2cccc(Cl)c2)CO1 | 44.6 | 0.6 | 0.7 | 28.5 | / | /
COc1ccc(CCNc2nc3ccccc3n3nnnc23)cc1OC | 8.3 | 0.9 | 0.7 | 32.1 | 18.2 | -11.4
COc1ccc(CCNC(=O)COc2ccc(S(=O)(=O)NC(C)C)cc2Cl)cc1OC | 86.0* | 0.1 | 0.4 | 64.9* | 30.0 | -8.9
O=C(CSCCc1ccccn1)Nc1ccccn1 | -8.0 | 1.1 | 0.9 | 11.3 | -31.2 | -7.2
CN(C)S(=O)(=O)N1CCC(c2ccc(F)cc2)C(COc2ccc3c(c2)OCO3)C1 (configuration not stated) | 94.8* | 0.1 | 0.2 | 78.7* | 29.4 | -11.0
Cc1cc(C(=O)OCC(=O)N2CCCC2)c2ccccc2n1 | 22.6 | 0.8 | 0.7 | 28.4 | -8.0 | -10.8
COc1cc(NC(=O)c2cccs2)c(C(=O)OCC(=O)NC(C)c2ccccc2)cc1OC (configuration not stated) | 90.5* | 0.1 | 0.4 | 64.0* | -15.4 | -8.8
N#Cc1ccc(C2=NC(C(F)(F)F)(C(F)(F)F)c3c(n(Cc4ccco4)c(=O)[nH]c3=O)N2)cc1 | 96.4* | 0 | 0.7 | 32.3 | -5.2 | -10.3
COc1cccc(-n2nc(C(=O)Nc3ccc4c(c3)OCO4)c3ccccc3c2=O)c1 | 90.3* | 0.1 | 0.6 | 42.4 | -2.7 | -8.3
Cc1cc(=O)oc2cc(OCC(=O)Nc3nnc(C(C)C)s3)ccc12 | 14.8 | 0.9 | 1.1 | -6.6 | -7.5 | -7.1
COc1cc(OC)c2c(c1)C(=O)c1cc(OC)cc(OC)c1C2=O | 2.2 | 1 | 1 | 3.8 | -1.5 | 17.4
CCOC(=O)c1c(N)sc2c(O)c(Br)ccc12 | 72.8* | 0.3 | 0.7 | 30.4 | -11.4 | 9.2
Cc1nc(N2CCOCC2)c(C#N)c2c1COC(C)(C)C2 | / | / | / | / | -0.2 | -12.8
Cc1nn(-c2ccccc2)c(Cl)c1C(=O)Nc1c(C)n(C)n(-c2ccccc2)c1=O | 8.5 | 0.9 | 1 | -2.7 | -26.2 | -6.9
O=C(COc1ccc(S(=O)(=O)N2CCCC2)cc1Cl)Nc1ccc2c(c1)OCO2 | -7.9 | 1.1 | 0.9 | 5.9 | -6.0 | -5.0
NC(=O)C1CCN(c2nc(-c3ccccc3)nc3ccccc23)CC1 | 53.7* | 0.5 | 0.8 | 21.4 | -13.6 | -12.8
CC(=O)c1ncnn1CC(=O)c1ccc(Cl)cc1Cl | 31.7 | 0.7 | 0.4 | 61.4* | -33.8 | -1.7
CCOC(=O)C1CCN(C(=O)c2ccc3c(c2)OCO3)CC1 | 21.9 | 0.8 | 0.6 | 42.7 | -22.1 | -16.0
O=C1[C@@H]2Cc3ccccc3CN2C(=O)N1c1cccc(F)c1 | 2.0 | 1 | 1 | 1.4 | -27.9 | 5.7
CCOC(=O)c1c(NC(=O)c2cccs2)sc(C(=O)N(C)C)c1C | 77.0* | 0.2 | 0.4 | 57.6* | -4.9 | 1.8
CC(C)(C)Nc1nc(SCc2ccccc2)nc(N2CCOCC2)n1 | 96.6* | 0 | 0.3 | 74.7* | -4.9 | -14.3
CCCC1CC(c2csc(N)n2)CCO1 (configuration not stated) | 75.7* | 0.2 | 0.2 | 80.1* | 14.9 | -15.4
CCN(CC)CCNC(=O)c1ccc(N2CCCCC2)c(NS(=O)(=O)c2ccc(C)cc2)c1 | 42.0 | 0.6 | 0.5 | 46.0 | -17.6 | -6.0

Source: PubChem
